Results on 69 molecules are retold here after PubChem BioAssay AID1117361 (Southern Research Institute, 2015).

Each structure is given as a SMILES string. About 900 (25%) of roughly 3,600 compounds were called active. A selection follows. Entries with a potency or affinity are not part of this list. Unmarked numbers belong to inactive results. How the calls were made is not given here.

This assay has as its target Protein Tat (Human immunodeficiency virus type 1 group M subtype B (isolate HXB2)) (UniProt P04608). Nature of the assay: HIV-1 Tat–TAR interaction blockers – biochemical, fluorescence polarization, FAM-labeled TAR RNA, counter-screen for Vif-APOBEC3G degradation inhibitor project, dose response (AID 1117361). The settings on record: Tat-TAR RNA binding; series mostly up to 100 µM; inhibition: at the top concentration. A general note: In fluorescence polarisation assays a small probe gives low polarisation when free and higher when bound to something large.
For orientation: inhibition means the change of the read-out against control, counted positive when it falls. On to `CCOC(=O)C(C)Sc1nnc2n1C(C)(C)Cc1ccccc1-2` (centres undefined), for which the “inhibition” value is 0.68%.
Take `O=S1(=O)CCC(N2CCOCC2)C1` (centres undefined): the “inhibition” value was 2.7%.
As to `CCOC(=O)/C=C1\SC(C)C(=O)N1CC(=O)N(CCC#N)c1ccccc1` (centres undefined), the call was inactive.
For the molecule `COc1ccc(OC)c(-n2cnnn2)c1`, the “inhibition” value was 7.43%.
Regarding `COc1ccc(C2=NO[C@@H]3C(=O)N(c4ccc(C)cc4C)C(=O)[C@H]23)cc1OC`, the “inhibition” value is 12.3%.
As for `CC(C)(C)NC(=O)C1N(c2cccnc2)C(=O)C2C(C(=O)Nc3ccccc3F)C3(C)C=CC21O3` (centres undefined), the “inhibition” value is 16.2%.
With `COc1ccc(OC)c(NC(=O)CSc2nnc(C)n2Cc2ccccc2)c1`, the molecule was called inactive.
For the molecule `O=C(NCCN1CCOCC1)c1cc(-c2ccc(Br)cc2)on1`, the “inhibition” value is 0.68%.
Consider `Cc1cc(SCC(=O)NCCCN2CCCC2=O)nc2ccccc12`, for which the call was inactive.
Take `CCc1nc(SCC(=O)Nc2ccc(C(=O)O)cc2)n[nH]1`: the “inhibition” value was 0.68%.
`S=c1[nH]nc(COc2ccc(Cl)cc2)o1`: the “inhibition” value was 12.4%.
For the molecule `O=C(NNc1cc(Cl)cc(Cl)c1)c1c(F)cccc1Cl`, the result was inactive.
On to `S=c1nc(-c2ccc(Br)cc2)oc2c1CCCC2`, for which the “inhibition” value was 13%.
Turning to `CCOC(=O)N1CCN(CC(=O)c2ccc3c(c2)CCN3C(C)=O)CC1`, the “inhibition” value is 10.1%.
On to `Cc1ccc(Cc2cnc(NC(=O)/C(C#N)=C/c3ccc(-c4ccc([N+](=O)[O-])cc4)o3)s2)cc1`, for which the “inhibition” value is 10.8%.
On to `CC(OC(=O)c1ccc([N+](=O)[O-])o1)C(=O)NC1CCCCC1C` (centres undefined), for which the “inhibition” value is 7.42%.
With `COc1cc(O)oc1C=Nc1ccccc1`, the “inhibition” value was 8.78%.
Same read-out and setting: to `CCOc1ccccc1C1CC(=O)NC(SCC)=C1C#N` (centres undefined) belongs 10.8%.
Turning to `O=S(=O)(Nc1ccc(Cc2ccncc2)cc1)c1ccc(Br)cc1`, the molecule was called inactive.
For `COc1ccc(N(CC(=O)NCCC2=CCCCC2)S(=O)(=O)c2ccccc2)cc1`, the “inhibition” value was 11.6%.
Take `O=C1CC(c2ccco2)CC(O)=C1C=NCC1CCNCC1` (centres undefined): the molecule was classed as inactive.
Turning to `CCCN(CC(=O)Nc1ccccc1C)C(=O)COC(=O)c1cnc(C)cn1`, the outcome was inactive.
As for `CC(C)(C)NC(=O)CSc1nnc(-c2ccncc2)n1Cc1ccccc1`, the “inhibition” value was 6.76%.
In the case of `CCOC(=O)Cn1c(=O)oc2cc(S(=O)(=O)NC3CCCc4ccccc43)ccc21` (centres undefined), the outcome was inactive.
With `CCn1c(SC(C)C(=O)NC2CCCc3ccccc32)nnc1-c1cccs1` (centres undefined), the “inhibition” value was 3.38%.
Consider `c1ccc2c(c1)ccc1nnc(SCc3ccc4c(c3)OCO4)n12`, for which the “inhibition” value was 12.2%.
Regarding `CCC(c1ccc(O)c(O)c1)C(CC)c1ccc(O)c(O)c1` (centres undefined), the “inhibition” value is 3.01%.
As to `CSc1ccc(CN(C)CC(=O)NC(=O)NCCC2=CCCCC2)cc1`, the outcome was inactive.
As to `COc1cc(/C=N/N=C(N)N)ccc1OCc1ccc(Cl)cc1`, the result was inactive.
With `CSc1cccc(-n2cc(-c3ccc4c(c3)OCO4)[nH]c2=O)c1`, the “inhibition” value is 3.41%.
On to `CSCC[C@@H](Nc1nc(-c2ccccc2)nc2c1oc1ccccc12)C(=O)O`, for which the “inhibition” value is 4.09%.
In the case of `CN1CCN(C(=O)C2CCN(S(=O)(=O)c3cnc[nH]3)CC2)CC1`, the “inhibition” value was 8.19%.
As for `C/C=C/c1ccc(OCC(=O)N2CCc3cc(OC)c(OC)cc3C2)c(OC)c1`, the “inhibition” value was 1.65%.
`COCCCNC(=O)c1cc(OC)c(OC)c(OC)c1`: the call was inactive.
In the case of `Cc1nn(-c2ccccc2)cc1/C=N/O`, the “inhibition” value is 12.2%.
Take `CCCc1nc(SCC(=O)N2CCCc3ccccc32)c2c(=O)n(C)c(=O)n(C)c2n1`: the outcome was inactive.
Turning to `O=C(NC(Cc1ccccc1)c1nc2ccccc2[nH]1)c1cccc([N+](=O)[O-])c1` (centres undefined), the outcome was inactive.
As for `CCOC(=O)C1=C(C)N=c2s/c(=C/c3ccco3)c(=O)n2C1c1cccc(OC)c1` (centres undefined), the “inhibition” value was 1.65%.
In the case of `CCOC(=O)C1=C(C)NC(C)=C(C(=O)OCC)C1c1cn(-c2ccccc2)nc1-c1ccco1`, the “inhibition” value was 25%.
Same read-out and setting: as for `O=C(CN1c2ccccc2Sc2ccccc21)NNC(=S)Nc1ccc(Cl)cc1Cl`, the figure is 1.35%; as for `CCCn1nc(NC(=O)c2cccs2)c2cc3ccccc3nc21`, 16.2%.
Turning to `CC1=C(SCc2ccccc2)C(=O)c2ccccc2C1=O`, the molecule was called inactive.
Consider `CCCCNC(=O)c1onc(CSc2ccc(C(C)C)cc2)c1C(=O)O`, for which the “inhibition” value was 0.68%.
For `COc1ccc(CCN(C)C(=O)COC(=O)/C=C/c2ccc(C)o2)cc1OC`, the “inhibition” value was 8.35%.
As for `Cn1nc(C(F)(F)F)c(C#N)c1N1CCN(c2ccc(F)cc2)CC1`, the “inhibition” value was 6.08%.
For the molecule `Cn1cc(/C=C/C(=O)N2CCCC(C(=O)c3cccc(C(F)(F)F)c3)C2)cn1` (centres undefined), the “inhibition” value is 6.6%.
For `CCOC(=O)C1Nc2ccc(Br)cc2C2C=CCC12` (centres undefined), the “inhibition” value is 5.68%.
On to `CC(C)Cc1nc2oc3c(NCC(C)O)ncnc3c2c2c1CCCC2` (centres undefined), for which the molecule was classed as inactive.
Consider `O=C(NC1CCCCC1)C(c1ccc(F)cc1)N(C(=O)Cc1ccsc1)c1ccc(F)cc1` (centres undefined), for which the “inhibition” value was 0.68%.
As for `O=C1C(O)CC2c3ccccc3CC3(CCCC3)N12` (centres undefined), the “inhibition” value was 16.2%.
As to `Cc1ccc2c(c1)NC(=O)c1cc([N+](=O)[O-])ccc1O2`, the “inhibition” value is 6.6%.
For the molecule `CCCCn1c(NCc2ccccc2NS(=O)(=O)c2ccc(C)cc2)nc2ccccc21`, the “inhibition” value is 4.73%.
As for `CCOC(=O)C1=C(c2ccccc2)NC(=O)NC1c1cc(Cl)c(O)c(OC)c1` (centres undefined), the “inhibition” value was 0.82%.
Regarding `CCOc1ccc(NC(=O)C(C)SC(N)=O)cc1` (centres undefined), the outcome was inactive.
On to `CCOc1cc(/C=C2/C(=O)N(c3ccccc3)N=C2C)ccc1OC(=O)c1ccco1`, for which the “inhibition” value is 0.68%.
In the case of `O=C(NC1CCN(C(=S)NCc2ccco2)CC1)C12CC3CC(CC(C3)C1)C2`, the molecule was classed as inactive.
For `Cc1[nH]nc2c1C(c1cn[nH]c1-c1ccc(F)cc1)C(C#N)=C(N)O2` (centres undefined), the “inhibition” value is 9.46%.
As to `COc1ccc2c(c1)O[C@@H](c1ccc3c(c1)OCO3)[C@H](OC(=O)Nc1cc(OC)c(OC)c(OC)c1)C2=O`, the molecule was called inactive.
On to `Cn1cc(Br)c(C(=O)NC2CCCCC2)n1`, for which the “inhibition” value was 4.73%.
With `CCOCCCNC(=S)Nc1ccc2nc(N3CCN(CC)CC3)cc(C)c2c1`, the “inhibition” value is 7.68%.
`Cc1nn(Cc2ccc(Cl)cc2Cl)c(C)c1NC(=O)NC12CC3CC(CC(C3)C1)C2`: the result was inactive.
Consider `Cc1c(C)c2ccc(O[C@@H]3O[C@H](CO)[C@H](O)[C@H](O)[C@H]3O)c(C)c2oc1=O`, for which the “inhibition” value is 6.35%.
Regarding `Cn1c(SCC(=O)NC(c2ccccc2)c2ccccc2)nnc1-c1cccs1`, the “inhibition” value is 3.38%.
On to `CCCC(=O)Nc1ccc(Br)cn1`, for which the “inhibition” value is 4.05%.
With `CC12CCC(C(=O)Nc3ccc(Br)cn3)(OC1=O)C2(C)C` (centres undefined), the molecule was classed as inactive.
`O=C(Nc1ccc(F)cc1F)c1noc2c1CCC2`: the molecule was classed as inactive.
Turning to `O=C(Nc1ccccc1F)c1ccc(S(=O)(=O)NCC2CCCO2)cc1` (centres undefined), the “inhibition” value is 4.77%.
For the molecule `CC(C)(C)C1CCC(OC(=O)C[N+]2(C)CCCCC2)CC1` (centres undefined), the molecule was classed as inactive.
Take `COc1ccc(CNC(=O)C2CCCN(S(=O)(=O)c3c(C)nn(C)c3C)C2)cc1` (centres undefined): the outcome was inactive.
